Data taken from PubChem BioAssay.

test: compound effects on differentiated 3T3-L1 adipocyte viability – cell-based, 3T3-L1 adipocytes, calcein-AM fluorescence, 48 h, basal, profiling panel (AID 1163); settings: 3T3-L1 adipocytes viability, higher = more signal; further: test concentration not given here

SMILES	z-score
O=C1c2ccccc2[C@](Cc2ccccc2I)(C(=O)NCCN2CCOCC2)[C@H](c2ccc(CO)cc2)N1Cc1ccccc1	0.193
CN(C)CCCCNC(=O)[C@H]1C[C@H]2C(=O)N3CCC[C@H]3C(=O)N2[C@H]1c1ccc(O)cc1	0.862
C=C(CCCC)C(=O)CC[C@@H](OC(=O)c1ccccc1-c1ccccc1C(=O)O)c1cccc(OCCO)c1	1.12
C=C(C(=O)CC[C@H](OC(=O)c1cccnc1)c1ccc(CO)o1)C(C)C	-0.449
COc1ccc(C#Cc2ccc3c(c2)[C@]2(C(=O)N3)[C@H](C(=O)N3CCc4cc(OC)c(OC)cc4C3)[C@H]3C(=O)O[C@H](c4ccccc4)[C@H](c4ccccc4)N3[C@@H]2c2ccc(O)cc2)cc1	-0.163
[N-]=[N+]=NCc1ccccc1C[C@@]1(C(=O)N2CCCCC2)N=C(c2ccc(OCCCO)cc2)O[C@@H]1c1ccccc1N=[N+]=[N-]	1.03
C=C[C@@H](COC(C)=O)NS(=O)(=O)c1ccc(Br)cc1	-0.342
CCOC(=O)C[C@H]1[C@H](OC(=O)c2ccc(-c3ccccc3)cc2)[C@@H](NC(=O)c2ccc3ccccc3c2)c2cc(OCCCO)ccc2N1C(=O)c1ccc2ccccc2n1	0.543
CC(C)(C)OC(=O)CC[C@]1(C(=O)NCCN2CCOCC2)N=C(c2ccc(OCCCO)cc2)O[C@H]1c1ccccc1	-1.82
C=CCOC(=O)[C@@H]1[C@H]2C(=O)O[C@H](c3ccccc3)[C@H](c3ccccc3)N2[C@H](c2ccc(OCCOC(=O)[C@H]3C[C@H]4C(=O)N[C@@H](CC(C)C)C(=O)N4[C@H]3c3ccc(O)cc3)cc2)[C@@]12C(=O)Nc1ccc(I)cc12	0.325
O=C(CS)NCCCCCCNC(=O)[C@@H]1C[C@@H]2C(=O)N3CCC[C@H]3C(=O)N2[C@@H]1c1cccc(OCCO)c1	0.426
COc1ccccc1CN1C(=O)c2ccccc2[C@@H](C(=O)NC(C)C)[C@@H]1c1ccc(CO)cc1	0.611
C=CCOC(=O)[C@@H]1[C@H]2C(=O)O[C@H](c3ccccc3)[C@H](c3ccccc3)N2[C@H](c2ccc(OCCOC(=O)[C@H]3C[C@H]4C(=O)N[C@@H](CCCCNC(C)=O)C(=O)N4[C@H]3c3cccc(OCCO)c3)cc2)[C@@]12C(=O)Nc1ccc(I)cc12	0.159
O=C1OCC=C[C@H]2OC34C=CCN(Cn5nnc6ccccc65)C(=O)[C@H]3N(CCCCCCO)C(=O)[C@@H]4[C@@H]12 (some centres not stated)	0.352
COC(=O)Cn1c(C(=O)N2CCCC2)cc2c1C[C@H]1CN(C(=O)c3ccccc3)[C@@](Cc3ccc(F)cc3)(C(=O)OC)[C@@H]21	0.0791
COc1cc(OC)c(C(O)C2C=CC3C(=O)N(c4ccccc4)C(=O)C3N2Nc2ccc(C#N)cc2)cc1Br (configuration not stated)	-0.693
COc1ccc([Si](C)(C)[C@@H]2[C@@H](CC(=O)N3CCC[C@H]3CO)O[C@]3(C(=O)N(Cc4ccc(N5C(=O)c6cccc7cccc5c67)cc4)c4ccccc43)[C@H]2C)cc1	1.43
CC=CC(O)C1C=CC2C(=O)N(c3ccccc3)C(=O)C2N1Nc1ccccc1 (configuration not stated)	-0.511
CC(C)C(=C=CC[C@@H](O)c1ccccc1OCCO)C[C@@H](O)COCc1ccccc1	0.435
CC(C)(C)N1CC=CC23O[C@@H]4C=CCOC(=O)[C@@H]4[C@H]2C(=O)N(CCCO)[C@@H]3C1=O (some centres not stated)	1.55
COc1c(C)cc(-c2cc3c(c(-c4ccccc4)n2)[Si](C(C)C)(C(C)C)OC3)cc1C	-0.182
Cc1ccc(S[C@]2(C(=O)NCC(C)C)CC(=O)N(Cc3ccccc3Cl)[C@@H]2c2ccc(CO)cc2I)cc1	-0.201
O=C1O[C@@H](c2ccccc2)[C@@H](c2ccccc2)N2[C@@H](c3ccccc3OCCO)[C@]3(C(=O)Nc4ccc(C#CC5=CCCCC5)cc43)[C@@H](C(=O)NC[C@H](O)c3ccccc3)[C@H]12	1.68
O=C(O)[C@H](Cc1ccccc1)n1cc(-c2ccccn2)nn1	0.039
CC1CC/C=C\[C@H]2OC34C=CCN(CCN5CCOCC5)C(=O)[C@H]3N(CCO)C(=O)[C@@H]4C2C(=O)O1 (some centres not stated)	1.44
CCOC(=O)C[C@H]1[C@H](OC(=O)c2ccc(-c3ccccc3)cc2)[C@@H](NC(=O)C2CCCCC2)c2cc(OCCCO)ccc2N1C(=O)c1ccccc1	0.557
COCCCNC(=O)[C@@]1(Sc2ccc(C)cc2)CC(=O)N(Cc2cc(C(F)(F)F)cc(C(F)(F)F)c2)[C@@H]1c1ccc(CO)cc1	-0.515
